Measured values from PubChem BioAssay (Tox21).
Records with an inconclusive call do not appear. Calls of active or inactive are those of the source. Unless noted, calls follow the shape of the dose curve; as a rule, active = well fitted curve in the direction sought with a large enough effect in the repeat runs; inconclusive = weak or mixed curves; inactive = no such curve, though single readings can be large; an effect the other way counts as inactive or inconclusive.

Tests used:
[1] = biological target: Bile acid receptor (Homo sapiens) (UniProt Q96RI1); assay: qHTS assay to identify small molecule antagonists of the farnesoid-X-receptor (FXR) signaling pathway (AID 743217; active = well fitted inhibition curve with a large enough effect in the signal ratio in the repeat runs, not every such curve was filed as active; the % refers to the signal ratio)
Chain of Bile acid receptor (Homo sapiens) (Q96RI1 whole entry, looked up): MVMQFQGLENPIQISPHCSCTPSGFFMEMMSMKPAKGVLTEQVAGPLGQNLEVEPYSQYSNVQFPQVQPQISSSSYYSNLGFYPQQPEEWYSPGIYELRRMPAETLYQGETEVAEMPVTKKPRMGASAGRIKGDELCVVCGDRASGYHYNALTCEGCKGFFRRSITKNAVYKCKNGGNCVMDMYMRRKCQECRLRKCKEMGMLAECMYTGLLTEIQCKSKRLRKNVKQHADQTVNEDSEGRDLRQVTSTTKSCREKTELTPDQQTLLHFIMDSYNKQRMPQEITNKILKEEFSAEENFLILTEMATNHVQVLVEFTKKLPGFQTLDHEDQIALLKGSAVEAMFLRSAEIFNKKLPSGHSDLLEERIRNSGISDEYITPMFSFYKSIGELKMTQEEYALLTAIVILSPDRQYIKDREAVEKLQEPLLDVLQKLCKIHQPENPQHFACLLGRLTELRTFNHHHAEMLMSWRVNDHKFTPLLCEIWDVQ
Summary of the method: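 Screen of the Tox21 10K library in quantitative HTS format using FXR-UAS-bla HEK 293T reporter cells. Agonist chenodeoxycholic acid, 50 uM final, added with compounds; 16 h incubation at 37 °C; beta-lactamase FRET fluorescence measured.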

[2] = qHTS assay to identify small molecule agonists of the farnesoid-X-receptor (FXR) signaling pathway - cell viability counter screen (AID 743218); also: nearly all actives have a fitted effect of over 45% in size
Summary of the method: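 Viability of FXR-bla HEK 293T cells is measured by ATP-based CellTiter-Glo luminescence following 16 h compound treatment at 37 C and a prior 2 h room-temperature beta-lactamase substrate step.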

[3] = biological target: Bile acid receptor (Homo sapiens) (UniProt Q96RI1); assay: qHTS assay to identify small molecule agonists of the farnesoid-X-receptor (FXR) signaling pathway (AID 743220; active = well fitted activation curve with a large enough effect in the signal ratio in the repeat runs, not every such curve was filed as active; the % refers to the signal ratio)
Summary of the method: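 FXR-UAS-bla HEK 293T cells carrying a UAS-driven beta-lactamase reporter were plated for 5 h at 37C/5% CO2, then exposed to DMSO-dissolved Tox21 10K compounds for 16 h at 37C. A LiveBLAzer B/G FRET substrate was loaded for 2 h at room temperature before fluorescence reading.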

[4] = qHTS assay to identify small molecule antagonists of the farnesoid-X-receptor (FXR) signaling pathway - cell viability counter screen (AID 743221; active = well fitted cell-killing curve with a large enough effect in the repeat runs, not every such curve was filed as active; also: nearly all actives have a fitted effect of over 50% in size)
Summary of the method: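 Luminescence from CellTiter-Glo measures cytotoxicity in GeneBLAzer FXR-UAS-bla HEK 293T cells. Cells were exposed to compounds with 50 uM chenodeoxycholic acid (final) for 16 h at 37 C, in wells also used for the reporter readout.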

[5] = biological target: Vitamin D3 receptor (Homo sapiens) (UniProt P11473); assay: qHTS assay to identify small molecule agonists of the vitamin D receptor (VDR) signaling pathway (AID 743222; calls by dose curve)
Chain of Vitamin D3 receptor (Homo sapiens) (P11473 whole entry, looked up): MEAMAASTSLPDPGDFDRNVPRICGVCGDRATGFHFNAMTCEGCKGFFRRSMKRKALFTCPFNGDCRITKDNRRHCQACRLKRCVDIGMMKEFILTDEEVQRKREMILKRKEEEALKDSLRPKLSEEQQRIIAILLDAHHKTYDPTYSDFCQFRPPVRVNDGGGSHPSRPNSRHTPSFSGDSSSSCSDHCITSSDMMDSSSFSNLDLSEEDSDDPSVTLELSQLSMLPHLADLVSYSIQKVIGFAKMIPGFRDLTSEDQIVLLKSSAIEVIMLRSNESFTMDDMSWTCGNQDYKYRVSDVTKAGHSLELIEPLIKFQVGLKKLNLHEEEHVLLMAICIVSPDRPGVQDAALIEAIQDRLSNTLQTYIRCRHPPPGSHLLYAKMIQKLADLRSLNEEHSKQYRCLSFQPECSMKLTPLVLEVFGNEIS
Summary of the method: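 Fluorescence from cleaved LiveBLAzer B/G FRET substrate served as readout. VDR-bla cells had been treated 16 h at 37C with test compounds in DMSO, following a 4 h settling period, and substrate was loaded for 2 h at RT.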

[6] = biological target: Vitamin D3 receptor (Homo sapiens) (UniProt P11473); assay: qHTS assay to identify small molecule antagonists of the vitamin D receptor (VDR) signaling pathway (AID 743223; active = well fitted inhibition curve with a large enough effect in the signal ratio in the repeat runs, not every such curve was filed as active; the % refers to the signal ratio)
Summary of the method: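 Antagonist mode uses 1alpha,25-dihydroxyvitamin D3 at 3 nM final as stimulus. VDR-bla cells receive compounds in DMSO, incubate 16 h at 37C, then a beta-lactamase FRET substrate for 2 h at room temperature before fluorescence measurement.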

[7] = qHTS assay to identify small molecule agonists of the vitamin D receptor (VDR) signaling pathway - cell viability counter screen (AID 743224); also: series mostly up to about 63 µM; nearly all actives have a fitted effect of over 50% in size
Summary of the method: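 Compounds were pin-transferred onto VDR-bla cells plated 4 h earlier; following 16 h incubation at 37C, cell viability was quantified by CellTiter-Glo luminescence after 30 min at room temperature.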

[8] = qHTS assay to identify small molecule antagonists of the vitamin D receptor (VDR) signaling pathway - cell viability counter screen (AID 743225); also: nearly all actives have a fitted effect of over 50% in size
Summary of the method: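 Read-out: CellTiter-Glo luminescence measured 30 min after reagent addition at room temperature. Cells were VDR-bla HEK 293T exposed 16 h at 37C, 5% CO2, to compound with 3 nM final calcitriol agonist.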

[9] = qHTS assay to identify small molecule agonists of the NFkB signaling pathway - cell viability counter screen (AID 1159515; calls by dose curve; also: series mostly up to about 61 µM; nearly all actives have a fitted effect of over 55% in size)
Summary of the method: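 Parallel cytotoxicity counter screen in ME-180 cells carrying an NFkB-response-element beta-lactamase reporter, 2,000 cells/well. Compound exposure lasted 5 hr at 37 C, 5% CO2. Cell viability was quantified by CellTiter-Glo luminescence.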

[10] = qHTS assay to identify small molecule agonists of the endoplasmic reticulum stress response signaling pathway (AID 1159516; active = well fitted activation curve with a large enough effect in the signal ratio in the repeat runs, not every such curve was filed as active; the % refers to the signal ratio)
Summary of the method: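 Using a HeLa line with an ESRE-driven beta-lactamase gene, agonist activity was measured by FRET substrate fluorescence (460 and 530 nm emission) after cells were treated with compounds for 5 hr at 37 C and 5% CO2.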

[11] = qHTS assay to identify small molecule antagonists of the retinoid-related orphan receptor gamma (ROR-gamma) signaling pathway - cell viability counter screen (AID 1159520); also: nearly all actives have a fitted effect of over 50% in size
Summary of the method: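 Cytotoxicity was read from cellular ATP (CellTiter-Glo luminescence) after 16 hr at 37 C with 1 uM doxycycline induction. The inducer was added 2 hr after compound transfer to Tet-on ROR gamma CHO cells.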

[12] = biological target: Nuclear receptor ROR-gamma (Homo sapiens) (UniProt P51449); assay: qHTS assay to identify small molecule antagonists of the retinoid-related orphan receptor gamma (ROR-gamma) signaling pathway (AID 1159521)
Summary of the method: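 CHO Tet-on RORγ, RORE-luc reporter. Cpd 2 h pre-incubation, then dox hyclate 1 uM final, 16 h, 37 C/5% CO2. ONE-Glo luminescence; decrease = antagonist.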

[13] = qHTS assay to identify small molecule agonists of the AP-1 signaling pathway - cell viability counter screen (AID 1159525; calls by dose curve; also: nearly all actives have a fitted effect of over 55% in size)
Summary of the method: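 Intracellular ATP by Cell Titer Glo luminescence (30 min, RT) in the same ME-180 AP-1-bla wells after the 5 h compound exposure at 37 °C. Normalised to tetra n-octyl ammonium bromide and DMSO controls.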

[14] = qHTS assay to identify small molecule agonists of the AP-1 signaling pathway (AID 1159526; calls by dose curve)
[15] = biological target: Retinoic acid receptor RXR-alpha (Homo sapiens) (UniProt P19793); assay: qHTS assay to identify small molecule agonists of the RXR signaling pathway (AID 1159527; calls by dose curve; also: nearly all actives have a fitted effect of over 35% in size)
Chain of Retinoic acid receptor RXR-alpha (Homo sapiens) (P19793 whole entry, looked up): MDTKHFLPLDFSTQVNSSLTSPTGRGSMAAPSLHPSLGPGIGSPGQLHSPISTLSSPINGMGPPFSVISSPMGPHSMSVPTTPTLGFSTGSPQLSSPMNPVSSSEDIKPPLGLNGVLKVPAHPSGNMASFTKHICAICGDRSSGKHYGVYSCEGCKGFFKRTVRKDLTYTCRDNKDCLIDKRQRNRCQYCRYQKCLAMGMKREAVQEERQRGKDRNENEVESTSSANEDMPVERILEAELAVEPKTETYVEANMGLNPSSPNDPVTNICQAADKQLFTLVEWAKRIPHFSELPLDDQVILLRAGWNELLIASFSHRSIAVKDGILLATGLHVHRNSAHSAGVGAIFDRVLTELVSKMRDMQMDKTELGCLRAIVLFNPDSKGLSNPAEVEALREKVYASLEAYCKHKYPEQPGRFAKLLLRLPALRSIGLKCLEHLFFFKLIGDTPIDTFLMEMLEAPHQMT
Summary of the method: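 Read-out: beta-lactamase FRET ratio (405 nm excitation, 460 and 530 nm emission) after 2 hr substrate loading at room temperature. Cells were RXR-alpha-UAS-bla HEK 293T treated with compounds for 16 hr in 2% charcoal-stripped FBS medium.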

[16] = qHTS assay to identify small molecule agonists of the RXR signaling pathway - cell viability counter screen (AID 1159529)
Summary of the method: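 HEK 293T RXRa-bla cells, 2% CS-FBS; 5 h settle; cpd 16 h 37 C, 5% CO2; CellTiter-Glo 30 min RT, luminescence. Tetraoctyl ammonium bromide as positive control.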

[17] = biological target: Peroxisome proliferator-activated receptor delta (Homo sapiens) (UniProt Q03181); assay: qHTS assay to identify small molecule agonists of the peroxisome proliferator-activated receptor delta (PPARd) signaling pathway (AID 743212; calls by dose curve;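 also: HEK293H cells with PPARd UAS beta-lactamase reporter GeneBLAzer system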)
Chain of Peroxisome proliferator-activated receptor delta (Homo sapiens) (Q03181 whole entry, looked up): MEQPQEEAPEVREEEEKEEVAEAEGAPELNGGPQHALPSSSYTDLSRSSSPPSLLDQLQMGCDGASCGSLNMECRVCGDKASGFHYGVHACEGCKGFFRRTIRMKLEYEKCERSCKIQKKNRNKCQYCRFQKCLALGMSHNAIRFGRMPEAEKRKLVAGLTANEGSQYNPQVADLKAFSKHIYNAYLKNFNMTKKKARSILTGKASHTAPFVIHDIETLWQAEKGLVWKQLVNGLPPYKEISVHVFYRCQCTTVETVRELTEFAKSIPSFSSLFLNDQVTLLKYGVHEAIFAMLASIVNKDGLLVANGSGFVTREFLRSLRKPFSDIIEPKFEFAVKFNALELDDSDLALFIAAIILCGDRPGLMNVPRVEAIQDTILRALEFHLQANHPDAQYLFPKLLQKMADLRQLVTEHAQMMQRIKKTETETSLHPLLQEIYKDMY
Summary of the method: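 Steps: seed PPARd-bla HEK293H cells; incubate 5 h, 37 C, 5% CO2; add compounds in DMSO; incubate, 37 C; add LiveBLAzer B/G FRET substrate; hold 2 h at room temperature; measure fluorescence.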

[18] = qHTS assay to identify small molecule antagonists of the peroxisome proliferator-activated receptor delta (PPARd) signaling pathway - cell viability counter screen (AID 743213); also: nearly all actives have a fitted effect of over 50% in size
Summary of the method: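 Same-well viability: cells pre-incubated 5 h, dosed with compound plus 300 nM L165041, kept 17 h at 37 C, FRET substrate 2 h RT, then CellTiter-Glo 30 min RT and luminescence.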

[19] = biological target: Peroxisome proliferator-activated receptor delta (Homo sapiens) (UniProt Q03181); assay: qHTS assay to identify small molecule antagonists of the peroxisome proliferator-activated receptor delta (PPARd) signaling pathway (AID 743215; active = well fitted inhibition curve with a large enough effect in the signal ratio in the repeat runs, not every such curve was filed as active; the % refers to the signal ratio;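 also: cells stimulated with agonist L165041 at 300 nM final during compound exposure; series mostly up to about 62 µM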)
Summary of the method: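 Plated HEK293H PPARd-bla cells rested 5 h at 37 C and 5% CO2. Compound, then agonist L165041 at 300 nM final, was added; 17 h at 37 C followed. Substrate loading, 2 h room temperature, fluorescence measured.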

[20] = qHTS assay to identify small molecule agonists of the endoplasmic reticulum stress response signaling pathway - cell viability counter screen (AID 1159517; calls by dose curve)
Summary of the method: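 After overnight attachment, ESRE-bla HeLa cells were treated with Tox21 library compounds for 5 hr. CellTiter-Glo luminescence, read 30 min post-addition at room temperature, reported viability.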

Measured: Potency

COc1cc(C(=O)NC2CCCNC2)cc(OC)c1OC (stereo not given)
not listed: [17] | [18] | [19] | [20]
inactive: all other assays above

O=C(O)CCC(=O)Nc1ccc(S(=O)(=O)Nc2nccs2)cc1
not listed: [3] | [7] | [8] | [10]
inactive: all other assays above

CC(C)(C)OC=O
not listed: [10] | [17] | [19]
inactive: all other assays above

NNC(=O)CCCCC(=O)NN
not listed: [10] | [19]
inactive: all other assays above

CCCCS
not listed: [1] | [3] | [10]
inactive: all other assays above

CC(C)(C)c1ccc(C(=O)CCCCl)cc1
not listed: [1] | [3] | [10] | [13]
inactive: all other assays above

CN(C)c1ccncc1
not listed: [1] | [3] | [10]
inactive: all other assays above

Cc1nnc(C(=O)NC(C)(C)c2nc(C(=O)NCc3ccc(F)cc3)c(O)c(=O)n2C)o1
not listed: [1] | [3] | [4] | [10] | [18] | [19]
inactive: all other assays above

COc1ccc(Cl)cc1C
not listed: [1] | [3] | [6] | [10] | [17] | [19]
inactive: all other assays above
